Rab9 prom act: qHTS Assay for Rab9 Promoter Activators | Huh7 Rab9 promoter-luciferase reporter, luminescence, 24 h | Potency, µM (titrated, usually from 9.22 µM), actives largely listed as activators | 320,000 compounds, 2.8% hits | AID 485297, 2010; further: nearly all actives have a fitted effect of over 60% in size
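Promoter activation is measured as luciferase luminescence in Huh7 cells stably transfected with a Rab9 promoter–luciferase construct, following 24 h compound exposure at 37 °C and 10 min reagent incubation at ambient temperature.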
SMN2 splice enh: qHTS Assay for Enhancers of SMN2 Splice Variant Expression | HEK293 SMN2-luciferase splicing reporter, luminescence, 30-36 h | Potency, µM (series often up to 46.1 µM), actives largely listed as activators | 210,000 compounds, 2.8% hits; further: nearly all actives have a fitted effect of over 55% in size
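HEK293 cells carry an SMN2 […]–luciferase reporter in which exon 7 inclusion puts luciferase in frame. Cells were plated 10-12 h before compound addition, then incubated 30-36 h at 37C. ONE-Glo luminescence was read; sodium butyrate at 4.5 mM final served as control.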
FLuc counter: qHTS profiling assay for firefly luciferase inhibitor/activator using purifed enzyme and Km concentrations of substrates (counterscreen for miR-21 project); AID 588342, 2011; 360,000 compounds, 6.9% hits; purified FLuc, Km substrates, luminescence inhibition; Potency, µM (top dose mostly 57.5 µM), actives largely listed as inhibitors; Luciferin 4-monooxygenase (Photinus pyralis), P08659; further: nearly all actives have a fitted effect of over 55% in size
Target sequence (P08659 whole entry, looked up): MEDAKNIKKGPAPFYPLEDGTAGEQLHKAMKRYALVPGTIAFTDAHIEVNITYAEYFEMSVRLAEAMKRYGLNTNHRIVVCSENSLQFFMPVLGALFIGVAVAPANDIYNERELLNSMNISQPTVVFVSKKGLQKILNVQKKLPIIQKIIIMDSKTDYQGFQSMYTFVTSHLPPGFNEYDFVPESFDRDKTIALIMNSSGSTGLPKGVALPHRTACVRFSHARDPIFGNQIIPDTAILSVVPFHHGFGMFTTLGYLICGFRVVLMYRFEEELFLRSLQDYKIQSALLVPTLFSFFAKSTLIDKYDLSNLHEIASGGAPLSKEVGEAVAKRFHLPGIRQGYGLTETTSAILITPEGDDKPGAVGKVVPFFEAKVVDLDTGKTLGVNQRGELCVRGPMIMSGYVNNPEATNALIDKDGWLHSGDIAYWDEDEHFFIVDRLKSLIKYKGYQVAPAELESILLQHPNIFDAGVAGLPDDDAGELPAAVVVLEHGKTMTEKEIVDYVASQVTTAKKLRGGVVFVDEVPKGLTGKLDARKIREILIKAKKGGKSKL
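Biochemical qHTS of compounds, final roughly 60 µM downward over six points, against 10 nM purified firefly luciferase using Km concentrations of substrates (10 uM D-luciferin, 10 uM ATP) in Tris acetate pH 7.5 buffer; luminescence output.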
ELG1 genotox: qHTS screen for small molecules that induce genotoxicity in human embryonic kidney (HEK293T) cells expressing luciferase-tagged ELG1. HEK293T ELG1-luciferase reporter, luminescence, 16 h. Potency, µM (highest dose often 46 µM), actives largely listed as activators. 330,000 compounds, 1.3% hits; further: nearly all actives have a fitted effect of over 60% in size
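HEK293T cells expressing luciferase-tagged ELG1 were exposed to compound or DMSO vehicle for 16 hr at 37 °C and 5% CO2. Luciferase activity was then measured with ONE-Glo after 30 min at room temperature.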
ELG1 DNA repair: qHTS screen for small molecules that inhibit ELG1-dependent DNA repair in human embryonic kidney (HEK293T) cells expressing luciferase-tagged ELG1 | Potency, µM (top dose mostly 46.1 µM), usual class: inhibitors | HEK293T ELG1-luciferase reporter, luminescence, 16 h; DNA damage induced by 5-fluorouridine | AID 504467, 2011 | 330,000 compounds, 2.3% hits; further: nearly all actives have a fitted effect of over 55% in size
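DMSO vehicle served as the neutral condition. Each well held 2,000 cells given 5-fluorouridine plus compound; after 16 hr at 37 °C/5% CO2, ONE-Glo was added and luciferase measured 30 min later.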
NPC1 prom act: qHTS Assay for NPC1 Promoter Activators; Potency, µM (titrated, usually from 9.22 µM), hits mostly activators; AID 485313, 2010; 320,000 compounds, 2.4% hits; Huh7 NPC1 promoter luciferase reporter, 24 h; further: nearly all actives have a fitted effect of over 60% in size
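Luminescence from an NPC1 promoter-driven luciferase reporter in stably transfected Huh7 cells was measured after 24 h compound treatment at 37 °C, followed by 10 min ambient incubation with luciferase detection reagent.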
Hits are given with their value. In the library only some 9.2% were active in any assay of this set; here they are far more common. The call rests on the fitted dose curve; in most records, active means well fitted curve in the direction sought with a large enough effect; inconclusive means small, poorly fitted or top-dose-only effect, or another doubt; inactive means no such curve, though single readings can be large; an effect the other way counts as inactive or inconclusive.

Results for O=C(CN1C(=O)C2(SCC(=O)N2c2ccc(F)c(F)c2)c2ccccc21)Nc1ccccc1F (stereo unspecified) ?
FLuc counter: inactive

What do the screens show for `COc1cc2c(cc1OC)C(C)N(C(=O)C1COc3ccccc3O1)CC2` (stereo unspecified)?
Rab9 prom act: inactive; SMN2 splice enh: inconclusive; FLuc counter: inactive; ELG1 genotox: inactive; ELG1 DNA repair: 23µM; NPC1 prom act: inactive

Results for CCn1c(SCC(=O)Nc2ccc(OC)c(S(=O)(=O)N3CCCCC3)c2)nnc1C1CC1 ?
Rab9 prom act: inactive; FLuc counter: inactive; ELG1 genotox: inactive; ELG1 DNA repair: inactive; NPC1 prom act: inactive

How did CC1CN(C(=O)Nc2ccc3c(c2)OCO3)CC(C)O1 (stereo unspecified) do in these assays?
Rab9 prom act: inactive; SMN2 splice enh: inactive; FLuc counter: 16.9µM; ELG1 genotox: inconclusive; ELG1 DNA repair: inconclusive; NPC1 prom act: inactive

How did Cc1cc(NC(=O)CSc2nnc(N)s2)c([N+](=O)[O-])cc1C do in these assays?
Rab9 prom act: inactive; SMN2 splice enh: inactive; FLuc counter: inactive; ELG1 genotox: inactive; ELG1 DNA repair: inactive; NPC1 prom act: inactive

How did CCOCCCNC(=O)c1cc(Nc2ccc(OC)cc2OC)nc2ccccc12 do in these assays?
Rab9 prom act: inactive; FLuc counter: inconclusive; ELG1 genotox: inactive; ELG1 DNA repair: inactive; NPC1 prom act: inactive

Results for COc1ccc(NC(=O)c2ccc(CN3CCc4ccccc4C3)cc2)cc1OC ?
Rab9 prom act: inactive; FLuc counter: inconclusive; ELG1 genotox: inactive; ELG1 DNA repair: inconclusive; NPC1 prom act: inactive

Results for Cc1ccccc1C(=O)N1CCN(c2ccc(NC(=O)c3ccco3)cc2Cl)CC1 ?
Rab9 prom act: inactive; SMN2 splice enh: inactive; FLuc counter: inactive; ELG1 genotox: inactive; ELG1 DNA repair: 2.06µM; NPC1 prom act: inactive

Results for COc1ccc(NC(=O)C(=O)c2cn(CC(=O)N3CCCC3)c3ccccc23)cc1 ?
Rab9 prom act: inactive; FLuc counter: 12µM; ELG1 genotox: inconclusive; ELG1 DNA repair: inconclusive; NPC1 prom act: inactive

What do the screens show for `O=C1/C(=C/c2ccccn2)COc2ccccc21`?
Rab9 prom act: inactive; SMN2 splice enh: inactive; FLuc counter: 8.5µM; ELG1 genotox: inactive; ELG1 DNA repair: inconclusive; NPC1 prom act: inactive

What do the screens show for `COc1ccc(/C=N/Nc2ccc([N+](=O)[O-])cc2)cc1Cn1cc([N+](=O)[O-])cn1`?
Rab9 prom act: inactive; SMN2 splice enh: inactive; FLuc counter: inactive; ELG1 genotox: inconclusive; ELG1 DNA repair: inconclusive; NPC1 prom act: inactive

What do the screens show for `CC(=O)NCCOc1cccc(OCCNC(C)=O)c1`?
Rab9 prom act: inactive; SMN2 splice enh: inactive; FLuc counter: inactive; ELG1 genotox: inactive; ELG1 DNA repair: inactive; NPC1 prom act: inactive

What do the screens show for `COc1cc(C)ccc1OCC(=O)OCC(=O)c1cc(C)n(CC2CCCO2)c1C` (stereo unspecified)?
Rab9 prom act: inactive; FLuc counter: inconclusive; ELG1 genotox: inactive; ELG1 DNA repair: inactive; NPC1 prom act: inactive

Results for Cc1ccc(O)c(NC(=S)NC(=O)CC(C)C)c1 ?
Rab9 prom act: inconclusive; SMN2 splice enh: 12.6µM; FLuc counter: 16.9µM; ELG1 genotox: inconclusive; ELG1 DNA repair: inconclusive; NPC1 prom act: inconclusive

Results for O=C(Nc1ccc(F)cc1)Nc1ccc2c(c1)OCO2 ?
Rab9 prom act: inactive; FLuc counter: inactive; ELG1 genotox: inactive; ELG1 DNA repair: inactive; NPC1 prom act: inactive

Results for CSc1nc2ccc(NC(=O)c3nn(C(C)C)c(=O)c4ccccc34)cc2s1 ?
Rab9 prom act: inactive; SMN2 splice enh: inactive; FLuc counter: inconclusive; ELG1 genotox: inactive; ELG1 DNA repair: inconclusive; NPC1 prom act: inactive

How did COc1ccc(Oc2ccc(/C=C/C(=O)c3ccc(O)cc3)cc2[N+](=O)[O-])cc1 do in these assays?
Rab9 prom act: inactive; SMN2 splice enh: inactive; FLuc counter: 24µM; ELG1 genotox: inactive; ELG1 DNA repair: inconclusive; NPC1 prom act: inactive
